PREPL inh – inhibitors of human prolyl oligopeptidase-like enzyme PREPL. recombinant PREPL, fluorescence polarization activity-based probe. inhibition, % at 5.96 µM. hit rate 0.68% among 320,000. AID 2751; in the data active = inhibition above about 43%
ANO1 activ – activates or potentiates the mouse TMEM16A chloride channel; Q8BHY3; HEK293 TMEM16A/YFP-H148Q/I152L, iodide quench fluorescence; stronger effect = lower value; B-score at 10 µM; hit rate 0.3% among 340,000; AID 623877;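 active = fluorescence-ratio B-score plate-corrected deviation score at least 3 library SD below zero, with starting fluorescence score within 5 deviations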;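 note: channel opened by trigger with iodide after compound preincubation; score built on the fluorescence ratio of max minus min over baseline; more negative score means more quench and so TMEM16A activation or potentiation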
FID counter – fluorescent intercalator displacement, NS3 helicase counter-screen | DNA fluorescent intercalator displacement, fluorescence | inhibition, % at 7.9 µM | hit rate 0.17% among 290,000; in the data active = inhibition above about 37%;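 note: higher means more ethidium bromide displaced from hairpin DNA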
PP1 inh – blocks human PP1-alpha phosphatase, a PP5 counter-screen; P62136; purified PP1alpha, OMFP fluorescence; hit rate 0.9% among 320,000; inhibition, % at 6.7 µM;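 active = inhibition above the mean inhibition of all tested compounds plus 3 SD, computed separately for each screening campaign, cut at about 15% in these data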
TMEM16A inh – inhibitors of mouse TMEM16A calcium-activated chloride channel; Q8BHY3; HEK293 TMEM16A/YFP iodide influx fluorescence, ionomycin; normalized B-score (activity score, 25-100; higher = stronger inhibition) at 10 µM; hit rate 1.2% among 310,000; AID 588511;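 active = ratio plate-corrected score three or more library SD toward inhibition, starting fluorescence score within five deviations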;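 note: score derived from kinetic fluorescence span divided by baseline fluorescence per well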
PP5 primary – blocks human protein phosphatase 5 activity; P53041; purified PP5c, OMFP substrate fluorescence; inhibition, % at 6.7 µM; hit rate 0.18% among 320,000; AID 1987;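 active = inhibition above the campaign's mean inhibition across all tested compounds plus 3 SD, cut at about 9.5% in these data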
Target sequence (P53041 whole entry, looked up): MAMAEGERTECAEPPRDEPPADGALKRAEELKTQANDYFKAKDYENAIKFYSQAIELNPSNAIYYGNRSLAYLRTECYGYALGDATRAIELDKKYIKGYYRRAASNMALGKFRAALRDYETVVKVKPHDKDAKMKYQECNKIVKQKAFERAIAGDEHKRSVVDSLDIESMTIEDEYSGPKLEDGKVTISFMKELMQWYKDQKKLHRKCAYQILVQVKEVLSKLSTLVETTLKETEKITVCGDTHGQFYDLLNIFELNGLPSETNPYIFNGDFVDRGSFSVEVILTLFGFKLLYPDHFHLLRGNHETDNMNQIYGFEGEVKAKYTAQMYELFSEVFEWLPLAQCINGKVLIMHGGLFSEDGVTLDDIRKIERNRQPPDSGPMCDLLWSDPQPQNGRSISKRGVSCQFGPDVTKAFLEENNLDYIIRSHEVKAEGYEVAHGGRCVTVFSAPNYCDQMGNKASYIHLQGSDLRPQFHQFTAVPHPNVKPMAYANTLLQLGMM
A number is an active result; . = inactive; / = no result shown; ! = not confirmed by another sample. A selection: hits, their analogues and other compounds. The true share with any hit is near 2.7%.

SMILES	PREPL inh	ANO1 activ	FID counter	PP1 inh	TMEM16A inh	PP5 primary
Cc1cc(N/N=C/c2ccc(O)cc2O)nc(-n2nc(C)cc2C)n1	.	.	.	16	.	.
Cc1cc(-c2nnc(SCC(=O)Nc3ccc(C)c(C)c3)n2N)n[nH]1	.	.	.	.	.	.
Cc1cc(C(=O)N/N=C/c2cccc3ccccc23)c(C)o1	.	.	.	.	.	.
CC(=O)N1CCN(c2ccc(Oc3ccc([N+](=O)[O-])c(C(F)(F)F)c3)cc2)CC1	.	.	.	.	100	.
CCOC(=O)Nc1cccc(NC(=O)c2ccccc2F)c1	.	-10.1	.	.	.	.
CCCc1cc(=O)oc2c(CNc3ccc(OCC)cc3)c(O)ccc12	.	.	.	.	.	.
CCOc1ccc(S(=O)(=O)N(C)c2ccc(OCC(=O)Nc3ccccc3F)cc2)cc1	/	.	/	/	/	/
CCOC(=O)C1C(c2ccc([N+](=O)[O-])cc2)C2C(=O)NN=C2CC1(C)O (stereo unspecified)	.	.	.	.	.	.
CCCc1cc(C(=O)Nc2ccc(C(=O)c3ccc(C)cc3)cc2)n(C)n1	.	.	.	.	100	.
O=C(Nc1ccc(F)cc1)Nc1nnc(Cc2ccccc2)s1	.	.	.	17	.	.
Fc1ccc(NC(=S)NCc2cccnc2)cc1	.	-7	.	.	.	.
CNC(=O)c1c(NC(=O)c2ccc(S(=O)(=O)N3CCCC3)cc2)sc2c1CCN(C(C)C)C2	44	/	.	.	.	.
Cc1ccc2c(c1)N(S(=O)(=O)c1ccc(CN3C(=O)c4cccnc4C3=O)cc1)CCO2	.	-23	.	.	.	.
CC/C(=C(\c1ccccc1)c1ccc(OCCN(C)C)cc1)c1ccccc1	.	.	/	17!	100	.
CC(CCc1ccccc1)NC(=O)COC(=O)c1cc(NS(=O)(=O)c2ccc(Cl)c([N+](=O)[O-])c2)ccc1O (stereo unspecified)	.	.	.	.	100	.
COc1cc(C2C(C#N)=C(N)Oc3n[nH]c(C)c32)ccc1OC(=O)c1ccccc1 (stereo unspecified)	61	.	.	.	.	.
Cc1cc(=O)n2[nH]c(-c3ccsc3-n3c(C)ccc3C)cc2n1	.	.	.	16	.	.
O=c1oc2ccccc2c(O)c1Cc1cc(Cl)c2cccnc2c1O	.	.	.	15.8	.	.
CC(C)CC1(C)NC(=O)N(CC(=O)Nc2cccc(S(=O)(=O)N(C)c3ccccc3)c2)C1=O (stereo unspecified)	.	.	.	.	.	.
CSc1ccc(-c2sc(Nc3ccccc3)n[n+]2-c2ccccc2)cc1	.	.	.	17	.	.
CCc1nnc2n1N=C(c1ccc(-c3ccc(Cl)cc3Cl)o1)CS2	/	/	.	/	/	/
Cc1cc(C)c2nc(NNC(=O)c3cc(-c4cccs4)nc4ccccc34)sc2c1	.	.	.	.	.	.
COc1ccc(S(=O)(=O)N(Cc2ccc(OC)c(OC)c2)Cc2ccco2)cc1	.	.	.	.	25	.
Cc1nnsc1C(=O)NNC(=O)c1cccc2ccccc12	.	.	.	.	.	.
O=C(O)COc1ccc(F)cc1Br	.	.	.	.	.	.
SMILES	PREPL inh	ANO1 activ	FID counter	PP1 inh	TMEM16A inh	PP5 primary
NC(=O)COC(=O)c1cc(S(=O)(=O)N2CCOCC2)ccc1N1CCCCC1	.	.	.	.	.	.
CCOc1ccc(C(=O)Nc2ccc(N3CCN(C(C)=O)CC3)cc2)cc1[N+](=O)[O-]	.	.	.	.	.	.
CC(C)c1[nH]nc2c1C(c1ccc(OC(=O)c3ccco3)cc1)C(C#N)=C(N)O2 (stereo unspecified)	60	.	.	.	.	.
Fc1ccc(COc2cccc(CNCc3ccncc3)c2)cc1	.	.	.	.	25	.
CCC1C(=O)CC(c2ccc([N+](=O)[O-])cc2)NC1c1ccc([N+](=O)[O-])cc1 (stereo unspecified)	.	-5.5	.	.	.	.
C#CCOCCOCCOCCNc1nc(N2CCN(C(=O)CCCCCCCCCCNC(=O)[C@H](CCCCN)n3cc(C[C@@H](C)CC)nn3)CC2)nc(N2CCN(C(=O)CCCCCCCCCCNC(=O)[C@H](CCCN=C(N)N)n3cc(C[C@@H](C)CC)nn3)CC2)n1	66.2	-23.3	/	67.5	100	.
CC(=O)N1CCN(c2ccc(NC(=O)c3ccc4ccccc4c3)cc2)CC1	.	.	.	.	.	.
CN(Cc1ccccc1F)C(=O)c1cccc(NC(=O)CC2SC(N3CCCCC3)=NC2=O)c1 (stereo unspecified)	/	.	/	/	/	/
Cn1cc(CNCc2ccc(-n3cccn3)cc2)c(-c2ccccc2F)n1	.	.	.	.	.	.
Nc1c(S(=O)(=O)c2cccs2)c2nc3ccccc3nc2n1CCc1ccccc1	.	/	.	.	.	.
O=C(O)C(O)c1ccccc1 (stereo unspecified)	.	.	.	.	.	.
Clc1cccc(-c2nc(NCCCN3CCOCC3)c3ccccc3n2)c1	.	.	37	.	.	.
Cc1ccccc1OCCN1C(=O)C(=O)c2cccc(C)c21	.	.	.	16.2	.	.
O=C(N/N=C/c1nn(-c2ccccc2)cc1-c1ccc(Cl)cc1)c1ccncc1	.	/	.	.	25	.
CCN(CC(=O)NCc1ccc(Cl)cc1)C(=O)CCC(=O)c1ccc(F)cc1	.	.	/	.	.	.
CN(C(=O)c1ccno1)c1nnc(-c2cnccn2)s1	.	.	.	.	.	.
CCOC(=O)c1ccc(N2C=C(C(=O)OC)C(c3cccc(O)c3)C(C(=O)OC)=C2)cc1	.	.	.	.	.	.
CCn1c(=O)c2c(n3cnnc13)-c1ccccc1CC21CCCCC1	.	-9.62	.	.	.	.
Cc1cc(=O)[nH]c(N/N=C/c2c(O)n(-c3ccccc3)c(=O)c3ccccc23)n1	.	.	.	17	.	.
Cc1cc(NC(=O)c2ccc(F)cc2)n(-c2ccccn2)n1	.	.	.	.	.	.
CCOC(=O)c1sc2nc(CSc3ccccc3)nc(N3CCC(C(N)=O)CC3)c2c1C	.	-5.75	.	.	.	.
CC1(C)Cc2ccccc2-c2nnc(SCC(=O)N3CCN(c4ccccc4)CC3)n21	.	.	.	.	25	.
CC(C)CCNC(=O)NC(=O)COC(=O)c1cc(S(=O)(=O)N2CCOCC2)ccc1N1CCCCC1	.	-12	.	.	.	.
COc1ccc(N2CCN(C(=O)c3ccc(-c4nc5ccccc5s4)o3)CC2)cc1	.	-28.3	/	.	/	.
CCOC1=C(C#N)CC2(CC1)c1ccccc1-c1ccccc12	/	.	/	/	/	/
SMILES	PREPL inh	ANO1 activ	FID counter	PP1 inh	TMEM16A inh	PP5 primary
C=CC(C)(C)c1c(O)c(CC=C(C)C)c(O)c2c(=O)c3ccc(O)c(O)c3oc12	.	.	/	.	100	.
CCc1ccc(C(=O)N/N=C/c2ccncc2)s1	/	.	.	/	.	/
Cc1ccc2nc(N3C(=O)C(O)=C(C(=O)c4ccc(C)o4)C3c3ccco3)sc2c1 (stereo unspecified)	.	.	/	16	/	.
COc1ccccc1CNC(=O)c1cccc(S(=O)(=O)N2CCCC2)c1	/	.	/	/	/	/
O=[N+]([O-])c1ccc(Nc2ccccc2)c2nonc12	.	.	.	.	.	.
Cc1ccc(OCC(=O)N(Cc2cccc(Cl)c2)C2CCS(=O)(=O)C2)cc1C (stereo unspecified)	.	-40.1	.	.	.	.

Screening data (PubChem BioAssay)
